VACV Venus inh = inhibitors of vaccinia virus (Venus reporter); Potency, µM (series often up to 36.5 µM), inactives show top-dose activity change, negative = inhibition, most hits filed as inhibitors; AID 720580; hit rate 0.46% among 330,000; Vaccinia virus Venus reporter expression, fluorescence; calls by dose curve; tested in A549 cells; note: potency is the fitted concentration of half-maximal effect; nearly all actives have a fitted effect of over 30% in size
HCV inhibitor = HCV inhibition | Huh7.5.1 HCVcc-Cre infection, luciferase reporter, 44 h | Potency, µM (titrated, usually from 41.8 µM), without a hit: at the highest dose activity change, negative = inhibition, usual class: inhibitors | hit rate 3.4% among 340,000; active = well fitted inhibition curve with a large enough effect; inconclusive = small, poorly fitted or top-dose-only effect, or another doubt; inactive = no such curve, though single readings can be large or run the other way; note: potency is the fitted concentration of half-maximal effect
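A cell-based infection assay in which seeded cells (1,000 per well) receive test compound after 4 h, are inoculated with HCVcc-Cre at approximately 0.5 moi, and are incubated 44 h before luminescence detection.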
HCMV antiviral = blocks human cytomegalovirus replication | activity change, negative = inhibition, % at 57.5 µM | HFF cells, HCMV-luciferase reporter, 72 h; hits give low values | hit rate 4.5% among 410,000 | AID 1259415; in the data active = activity change below about -60%; inconclusive = no clear call, values can overlap the other calls; inactive = above about -39%
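Inhibition of viral replication was scored as loss of reporter luminescence in HFFs infected with HCMV-luciferase (MOI 1 PFU/cell) for 72 h; compounds tested at 2 doses, normalized to buffer and Salinomycin controls.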
FMDV inh = foot and mouth disease virus antiviral activity. FMDV antiviral cell-based qHTS. Potency, µM (highest dose often 57.9 µM), for inactives: at the highest dose activity change, negative = inhibition, actives largely listed as inhibitors. hit rate 1.2% among 410,000. AID 1159524; calls by dose curve; tested in HEK293T cells; note: read-out not given here; potency is the fitted concentration of half-maximal effect; nearly all actives have a fitted effect of over 45% in size
Vaccinia mCherry = vaccinia inhibition (mCherry reporter) | Vaccinia virus mCherry reporter infection, fluorescence | Potency, µM (titrated, usually from 36.5 µM), for inactives: at the highest dose activity change, negative = inhibition, hits mostly inhibitors | hit rate 0.63% among 310,000 | AID 720579; calls by dose curve; tested in A549 cells; note: potency is the fitted concentration of half-maximal effect; nearly all actives have a fitted effect of over 35% in size
Active calls of the source: *; i = inactive; ? = inconclusive; nt = no result shown; [ ] = dose if it differs, or a comment. The list is not random: actives were taken first. Their share in the collection is about 7.3%. % is set by controls: 0 for no effect and ±100 for the full control effect.

SMILES	VACV Venus inh	HCV inhibitor	HCMV antiviral	FMDV inh	Vaccinia mCherry
O=C(NCCCO)C(=O)c1c(-c2ccccc2)cc2ccccn12	-12.3%	2.9%	-2.7	-11.4%	-0.7%
COc1ccc(CCNC(=O)Cn2nc(C)c3c(C)n(-c4ccc(C)cc4)nc3c2=O)c(OC)c1	?	nt	-91.1*	?	-27.7%
O=S(=O)(Nc1cccc(-c2ccc(N3CCCCC3)nn2)c1)c1ccc(F)cc1F	-8.8%	nt	56.3	40.6%	-5.3%
CC1(C)NC(=O)N(CCCCOc2ccc(Cl)cc2)C1=O	nt	10.0%	3.7	-6.6%	nt
Cc1ccc(N/C(N)=N/c2nc(C)cc(N3CCCCC3)n2)c(C)c1	?	2.82µM*	?	15.8µM*	?
O=C(Cc1cccnc1)N[C@@H]1CC[C@H](CCn2cc(Cc3ccccc3)nn2)O[C@@H]1CO	-3.0%	nt	32.5	-8.3%	-11.5%
COC(=O)c1ccc(Cl)cc1NC(=O)Nc1nnc(N(C)Cc2ccccc2)s1	2.0%	nt	-5.1	-18.2%	-7.8%
O=C(OCC(=O)N1CCCCCC1)c1ccc[nH]c1=O	nt	19.5%	-60.1*	-3.6%	nt
O=C(c1cc(C2CC2)nc2ccccc12)N1N=C(C(F)F)CC1(O)C(F)F (stereo not drawn)	nt	?	-14.5	-14.5%	nt
COc1cccc(C(NC(C)=O)c2nc(-c3cccc(C(=O)O)c3)cs2)c1 (stereo not drawn)	-15.8%	nt	-10.5	28.0%	-13.9%
COc1ccc(Cl)cc1NC(=O)COC(=O)C1=NNC(=O)CC1	-17.0%	?	-67.2*	-10.0%	i
COc1cc2nc(N(C)C)c(CNCc3cccc4ccccc34)cc2c(OC)c1OC	-3.8%	nt	nt	-24.1%	i
CCOc1ccc(C(=O)NCc2ccc3c(c2)CCN3C(=O)c2ccccc2)cc1	-8.2%	nt	-32.1	-24.0%	i
C[C@H]1CN=C(N(C)C)N1CCc1cccc(F)c1	-6.5%	?	-10.6	-2.8%	i
Cc1cc(C)nc(N/N=C2/CCCC/C2=C\c2ccccc2)n1	-29.3%	?	-113.5*	-22.2%	?
O=C(Nc1ccc(Cl)cc1Cl)[C@@H]1CC=C[C@@H]2CCN(C3CCCCC3)C(=O)[C@@H]21	-7.4%	nt	nt	nt	-1.3%
O=C(NCc1nc2cccnc2n1Cc1ccc(F)cc1)c1ccccc1C(F)(F)F	-10.9%	nt	-60.6*	-6.6%	i
CC1=CC(C)(C)N2C(=O)C3(C(C#N)=C(N)Oc4cc(C)oc(=O)c43)c3cc(C)cc1c32 (stereo not drawn)	nt	-26.7%	85.9	-24.3%	nt
O=C(CCC1N=C2c3ccccc3N=C(SCc3ccccc3Cl)N2C1=O)NCCc1ccccc1 (stereo not drawn)	-10.0%	nt	12.9	-8.5%	-18.2%
CCc1cccc2c(C(=O)CN3C(=O)NC4(CCCCC4)C3=O)c[nH]c12	-26.4%	?	?	0.0%	?
CN(C(=O)COC(=O)c1nn(C)c(=O)c2ccccc12)c1c(N)n(Cc2ccccc2)c(=O)[nH]c1=O	-7.0%	6.1%	-8.4	-24.5%	-12.5%
Cc1ccc(NC(=O)CNc2cccc(S(=O)(=O)N3CCCCC3)c2)cc1F	-18.8%	?	-35.1	?	?
Cc1ccc(/C=C2/SC(=O)NC2=S)o1	43.6%	-0.1%	nt	-7.4%	i
CC(C)=CCN1CCN(Cc2ccc(C)s2)CC1CCO (stereo not drawn)	-15.5%	8.3%	-67.1*	-0.7%	-1.1%
Cc1ccc(Cn2cnc3ccccc32)cc1C	-9.3%	?	-63.2*	?	-5.3%
SMILES	VACV Venus inh	HCV inhibitor	HCMV antiviral	FMDV inh	Vaccinia mCherry
CCOc1cccc(CC(=O)NCc2ccc3c(c2)CCN3C(=O)c2cccc(C)c2)c1OCC	?	nt	-67.4*	14.1µM*	?
CCN(CC)S(=O)(=O)c1ccc(Cl)c(C(=O)Nc2nnc(C)s2)c1	nt	22.4µM*	0.8	-21.5%	nt
COc1ccc(NC(=O)COc2ccccc2Cc2ccccc2)cc1S(N)(=O)=O	-29.5%	10µM*	-72.9*	?	?
Oc1ccc2ccccc2c1-c1sc(Nc2ccccc2)n[n+]1-c1ccc(F)cc1	93.1%	-7.8%	7.9	-7.4%	-8.2%
CC(=O)N(c1ccc(N(C(C)=O)S(=O)(=O)c2ccccc2)cc1)S(=O)(=O)c1ccccc1	-24.3%	8.7%	-11.4	1.4%	i
Cc1nc(NC(=O)c2ccc(OCC(C)C)cc2)sc1Cc1ccc2c(c1)OCO2	-28.3%	14.1µM*	?	-9.1%	i
CCc1ccc(NC(=O)c2sc3nc4n(c(=O)c3c2C)CCC4)cc1	nt	?	-29.2	-2.7%	nt
